The list is not random: actives were taken first. Their share in the collection is about 31%.
CYP2C9 inh: human CYP2C9 inhibition. 96,000 tested, 20% active. AID 777. P11712. inhibition, % at 5 µM. CYP2C9 Supersomes, luciferin-H conversion, luminescence;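 active = blocking of liver enzyme CYP2C9 beyond about 50% at 5 µM, limit read from the data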
CYP2C19 act: cytochrome P450 2C19 (human) activation; P33261; recombinant CYP2C19, luciferin-H EGE luminescence; active compounds read high; 0 = fully inhibited enzyme, 1 = untreated enzyme; activation factor at 5 µM; 96,000 tested, under 10 active; AID 1025;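 active = activation factor of at least 2 at 5 µM in the primary screen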;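 also: 0 = wells with 2.5 mM tranylcypromine and 1 = vehicle-only wells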
Target sequence (P33261 whole entry, looked up): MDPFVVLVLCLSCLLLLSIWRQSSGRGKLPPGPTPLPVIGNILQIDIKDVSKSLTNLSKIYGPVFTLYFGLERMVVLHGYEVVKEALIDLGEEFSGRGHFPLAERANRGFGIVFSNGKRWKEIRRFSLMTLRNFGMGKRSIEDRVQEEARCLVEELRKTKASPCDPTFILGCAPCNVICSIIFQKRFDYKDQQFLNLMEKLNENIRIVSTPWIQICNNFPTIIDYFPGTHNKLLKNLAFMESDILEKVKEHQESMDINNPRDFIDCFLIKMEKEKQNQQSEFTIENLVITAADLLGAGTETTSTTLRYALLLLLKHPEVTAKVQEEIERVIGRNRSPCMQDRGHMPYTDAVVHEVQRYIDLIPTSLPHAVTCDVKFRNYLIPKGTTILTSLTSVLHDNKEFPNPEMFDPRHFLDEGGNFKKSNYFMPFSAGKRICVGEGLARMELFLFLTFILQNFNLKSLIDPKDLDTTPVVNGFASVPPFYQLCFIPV
CYP2C19 inh: blocks human cytochrome P450 2C19; P33261; CYP2C19 Supersomes, luciferin-H EGE luminescence, 30 min; inhibition, % at 5 µM; 96,000 tested, 21% active; AID 778;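 active = CYP2C19 inhibition above a set limit at 5 µM in the primary screen, cut at about 50% in these data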;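 also: plate controls were negative control wells for no effect and 2.5 mM tranylcypromine positive control for full effect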
CYP2C9 activ: activators of human CYP2C9. recombinant CYP2C9, luciferin-H conversion, luminescence; active compounds read high; factor 1 = untreated enzyme, 0 = blocked. 96,000 tested, 1.4% active. activation factor at 5 µM;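 active = activation factor of 2 or more for CYP2C9 at a 5 µM dose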;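 also: 0 = sulfaphenazole-blocked wells and 1 = vehicle-only wells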
* hit, by the source's call.

SMILES	CYP2C9 inh	CYP2C19 act	CYP2C19 inh	CYP2C9 activ
O=C1c2ccccc2C(=O)N1CCCP(=O)(O)CCc1ccccc1	-11	1.1	-7	1.1
Cc1ccc(OCC(=O)NC2CCCC2)c(C)c1	6	0.5	47	0.9
Cc1ccc(NC(=O)c2cnn(-c3ccccc3)c2NC(=O)c2ccco2)cc1	35	0.9	14	0.7
Cc1cc(C)nc(NC(=O)CSc2nc3ccccc3s2)n1	3	0.7	28	1
COc1ccc(N2Cc3cccc(C(=O)N4CCN(C(=O)c5ccco5)CC4)c3C2=O)cc1	64*	0.7	26	0.4
CCn1c(SCC(=O)Nc2cccc(C)c2)nc2c(c1=O)SC(C)C2 (stereo not given)	75*	0.6	39	0.2
COc1ccccc1-c1noc(CCC(=O)Nc2ccccc2Cl)n1	33	0.2	79*	0.7
COC(=O)C1C(=O)C2=C(CC1C)NC(C)=C(C(=O)OCc1ccc(OC)cc1)C2c1ccc(C)o1 (stereo not given)	80*	0.4	61*	0.2
O=C(CC1Oc2ccccc2NC1=O)NCCc1ccccc1 (stereo not given)	-75	0.6	42	1.7
COc1ccc(N2CCN(C(=O)CN3C(=O)c4ccccc4S3(=O)=O)CC2)cc1	2	1	-1	1
COc1ccc(NC2=NCC(=O)N2Cc2cccs2)cc1	28	0.6	37	0.7
CCN(CC)S(=O)(=O)c1cccc2c(N(C)C)cccc12	-34	0.4	57*	1.3
CCn1c(SCC(=O)Nc2ccc(NC(C)=O)cc2)nnc1C1CC1	-28	1.2	-23	1.3
CCCCN(Cc1ccccc1)C(=O)C1CCCN(S(=O)(=O)c2cnc[nH]2)C1 (stereo not given)	36	0.4	63*	0.6
COC(=O)c1c(-c2cccs2)csc1NC(=O)c1cccnc1	100*	0	100*	0
CCCCn1c2nc3ccccc3nc2c2c(=O)n(CCC(C)C)cnc21	13	0.9	14	0.9
Cc1cc(OCC(=O)Nc2ccc(OCc3ccccc3)cc2)nc(C(C)C)n1	14	1	1	0.9
O=C(CSc1nc2cc(Cl)ccc2s1)N1CCN(C(=O)c2ccco2)CC1	86*	0.1	86*	0.1
O=C(COc1ccccc1)NCC(=O)Nc1ccc(S(=O)(=O)NCc2ccco2)cc1	57*	1.1	-8	0.4
Cc1ccc(N(C(=O)Cn2nnc(-c3ccc(C)o3)n2)C(C(=O)NC2CCCC2)c2ccco2)cc1 (stereo not given)	27	0.9	11	0.7
COc1ccc(OC)c(NC2=NC3(CCCCC3)N=C(N)N2)c1	-16	1.1	-9	1.2
Cn1cc([N+](=O)[O-])c(C(=O)N/N=C/c2ccccc2)n1	11	0.9	13	0.9
COc1ccc(-c2noc(CCC(=O)NCCCN3CCC(C)CC3)n2)cc1	2	1	0	1
CCOC(=O)CCn1c(=O)c2c(nc(Br)n2Cc2ccccc2)n(C)c1=O	41	0.4	60*	0.6
N#Cc1ccc(CSc2nnc(-c3ccccn3)n2-c2ccccc2)cc1	43	0.2	78*	0.6
SMILES	CYP2C9 inh	CYP2C19 act	CYP2C19 inh	CYP2C9 activ
Cc1ccc2cc(CN(CCCN(C)C)C(=O)NCc3ccccc3)c(=O)[nH]c2c1C	8	1	-3	0.9
Cc1ccc(CNC(=O)CCSCCC(=O)NCc2ccc(C)cc2)cc1	70*	0.9	9	0.3
N#Cc1ccc(NC(=O)CCc2ccc(S(=O)(=O)N3CCOCC3)cc2)cc1	70*	0.8	15	0.3
N#Cc1nc(-c2ccco2)oc1NCCN1CCOCC1	-8	0.9	12	1.1
COc1nnc(-c2ccc(N3CCCCC3)c(NC(=O)C3CCCCC3)c2)c2ccccc12	40	0.8	24	0.6
O=C(O)c1ccc(C(=O)Nc2cccc(NC(=O)C3CCCO3)c2)cc1 (stereo not given)	1	1	-3	1
N#Cc1nc(COc2ccc(Cl)cc2Cl)oc1N1CCOCC1	44	0.3	70*	0.6
COC(=O)C1=C(C)NC(C)=C(C(=O)OC)C1/C=C/c1ccccc1	55*	0.5	47	0.4
CC(=O)OC1(C(F)(F)F)Oc2ccccc2NC1=O (stereo not given)	16	0.5	53*	0.8
CN1CCN(/C=N/c2c(C#N)cnn2C)CC1	-3	1.1	-13	1
CC(C)C(NC(=S)NCc1ccccc1)C(=O)O (stereo not given)	34	0.1	86*	0.7
CCN1C(=O)N(CN2CCOCC2)C2C1N(CN1CCOCC1)C(=O)N2CC (stereo not given)	14	1	0	0.9
CC(C)C1=NN(C(=O)c2ccccc2)C(O)(C(C)(C)C)C1 (stereo not given)	5	0.8	16	0.9
CNc1nc(-c2ccccc2)cc(C(F)(F)F)c1C#N	17	0.8	21	0.8
CCOc1cccc(NC(=O)C(Cc2cccs2)c2nn[nH]n2)c1 (stereo not given)	18	1	-4	0.8
Cc1cc(C(F)(F)F)n2nc(-c3cnn(C)c3C(F)(F)F)c(Cl)c2n1	72*	0.5	51*	0.3
CC(C)Cn1c(=O)c2c(nc3n2CCCN3CCc2ccccc2)n(C)c1=O	93*	0.1	85*	0.1
COc1ccc(C(=O)OCC(=O)Nc2ccc(F)c(F)c2)cc1OC	29	0.4	58*	0.7
S=C(NCC1CCCO1)n1nnc2ccccc21 (stereo not given)	-3	1.1	-10	1
Cc1ccc(C(C(=O)NC2CCCCC2)N(C(=O)c2csnn2)C2CCCC2)o1 (stereo not given)	32	0.6	37	0.7
c1coc(C2Nc3cccc4cccc(c34)N2)c1	54*	0.4	59*	0.5
COc1ccc(CCC(=O)Nc2nc3ccccc3[nH]2)cc1	7	1	2	0.9
CSc1ccccc1NC(=O)c1cccnc1	-13	1.1	-8	1.1
CSC1=NCCN1C(=O)COc1ccc2ccccc2c1	32	0.1	88*	0.7
Cc1nn(-c2ccccc2)c2sc(C(=O)OC3CCOC3=O)cc12 (stereo not given)	68*	0.7	31	0.3
SMILES	CYP2C9 inh	CYP2C19 act	CYP2C19 inh	CYP2C9 activ
COC(=O)COc1ccc(S(=O)(=O)Nc2ccc(NC(C)=O)cc2)cc1C	32	0.2	76*	0.7
CN1CCN(S(=O)(=O)c2ccc(NC(=O)C(C)(C)C)cc2)CC1	1	1.1	-9	1
COc1ccc(-n2c(SCC(=O)NCc3ccco3)nc3c([nH]c4ccccc43)c2=O)cc1	-2	1.1	-7	1
CC(C)Oc1ccccc1C1CC(=O)Nc2cc3c(cc21)OCO3 (stereo not given)	76*	0	99*	0.2
O=C(O)c1cnn(-c2ccccc2)c1-c1ccccc1	15	0.9	8	0.9
Nc1c(-c2ccccc2Cl)cnn1-c1cccc([N+](=O)[O-])c1	-55	0.8	18	1.6
COc1ccc(OC)c(-c2cc(C(=O)Nc3cccc(Cl)c3)no2)c1	-117	1	-4	2.2*
Cc1ccc(S(=O)(=O)N2CCN(S(C)(=O)=O)C2c2ccccc2)cc1 (stereo not given)	46	0.4	64*	0.5

From PubChem BioAssay
